Only some compounds are listed: those with a hit (about 4% of all), similar ones and a draw of the others.
TWEAK Fn14 block = TWEAK-Fn14 signaling inhibition. inhibition, % at 10 µM. actives 2% (n = 360,000). TWEAK-stimulated Fn14 reporter cells, luciferase luminescence, 8 h; in the data active = inhibition above about 50%
Peg3 prom inh = reduces Peg3 promoter-driven luciferase expression in HeLa | inhibition, % at 20 µM | HeLa PEG-Prom luciferase reporter, luminescence, overnight | actives 1.7% (n = 360,000);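 active = inhibition of at least 50% at 20 µM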
CF NFkB inh = blocks PAF-induced NF-kB reporter in cystic fibrosis cells | AID 588850 | KKLEB NF-kB-GFP reporter, GFP fluorescence overnight | actives 0.86% (n = 360,000) | inhibition, % at 5 µM;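 active = at least 50% inhibition at 5 µM, scaled per plate between neutral and stimulator controls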;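 note: PAF is a Pseudomonas aeruginosa culture filtrate used as stimulus; plate controls were PAF-stimulated DMSO wells for no effect and unstimulated DMSO wells for full effect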
HIF-2a inh = inhibitors of HIF-2a; actives 0.72% (n = 360,000); 786-0 RCC cells HIF-2a reporter, luciferase luminescence, overnight; inhibition, % at 18.8 µM;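 active = inhibition of the luminescence signal of 40% or more relative to plate controls, in a single-dose primary screen at 18.75 µM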
TROY NFkB inh = TROY signaling inhibition | Q293 LMP1-TROYcd NF-kB luciferase reporter, 4 h | inhibition, % at 10 µM | actives 0.98% (n = 360,000) | AID 1347056;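 active = compounds whose plate-normalised and pattern-corrected inhibition of the luciferase reporter signal at the single screening dose is 50% or more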
KKLEB cytotox = CF airway cell cytotoxicity counter-screen. KKLEB CF airway cells viability, ATPlite luminescence, overnight; hits give low values; cells stimulated with P. aeruginosa culture filtrate. activity change (cytotoxicity), % at 5 µM. actives 0.36% (n = 360,000). AID 602141;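 active = corrected activity change at or below -50% at 5 µM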
The depositor's hits bear a star.

How did Nc1cc(Cl)cc2c1-c1ccc(Cl)cc1C2 do in these assays?
TWEAK Fn14 block: -24.8; Peg3 prom inh: -125.7; CF NFkB inh: -37.0; HIF-2a inh: -27.2; TROY NFkB inh: -15.3; KKLEB cytotox: -0.1

How did Cc1oc2c(cc(NS(=O)(=O)c3ccc(C(C)C)cc3)c3ccccc32)c1C(=O)O do in these assays?
TWEAK Fn14 block: 5.5; Peg3 prom inh: 8.5; CF NFkB inh: -26.0; HIF-2a inh: 4.2; TROY NFkB inh: -7.5; KKLEB cytotox: 12.5

How did CC(=O)Nc1cccc(NC(=O)c2cc(-c3ccccn3)nc3ccc(Cl)cc23)c1 do in these assays?
TWEAK Fn14 block: -1.6; Peg3 prom inh: 7.0; CF NFkB inh: -11.3; HIF-2a inh: 11.2; TROY NFkB inh: 12.4; KKLEB cytotox: -0.9

Results for CCc1nn(CC(=O)NCCCN2CCOCC2)c(=O)c2cc3cc(F)ccc3n12 ?
TWEAK Fn14 block: 21.1; Peg3 prom inh: -8.8; CF NFkB inh: -15.9; HIF-2a inh: 13.8; TROY NFkB inh: 3.6; KKLEB cytotox: 6.3

Results for CC/C(=N\Nc1ccccc1[N+](=O)[O-])c1ccc(O)cc1 ?
TWEAK Fn14 block: 4.5; Peg3 prom inh: -66.7; CF NFkB inh: 17.2; HIF-2a inh: -115.1; TROY NFkB inh: 52.6*; KKLEB cytotox: -0.7

What do the screens show for `Cc1ccc(/C=C/S(=O)(=O)NCC(=O)OCC(=O)Nc2c(F)cccc2F)cc1`?
TWEAK Fn14 block: -6.3; Peg3 prom inh: 1.0; CF NFkB inh: -14.8; HIF-2a inh: 0.8; TROY NFkB inh: 6.4; KKLEB cytotox: -14.3

How did COc1ccc(OC)c(S(=O)(=O)NC(=O)C2(C)CCN2C(=O)c2ccco2)c1 (stereo not drawn) do in these assays?
TWEAK Fn14 block: 2.7; Peg3 prom inh: 2.3; CF NFkB inh: -12.1; HIF-2a inh: 9.0; TROY NFkB inh: -12.4; KKLEB cytotox: 10.3

How did CN(c1ccccc1)S(=O)(=O)c1cccc(NC(=O)C2=NNC(=O)CC2)c1 do in these assays?
TWEAK Fn14 block: 18.1; Peg3 prom inh: 5.5; CF NFkB inh: -11.2; HIF-2a inh: 15.2; TROY NFkB inh: 7.0; KKLEB cytotox: 26.1

What do the screens show for `Cc1ccc(S(=O)(=O)Nc2ccccc2-c2ccccc2NS(=O)(=O)c2ccc(C)cc2)cc1`?
TWEAK Fn14 block: -1.4; Peg3 prom inh: 33.4; CF NFkB inh: 30.6; HIF-2a inh: 12.7; TROY NFkB inh: 51.5*; KKLEB cytotox: 14.3

How did CC1=NC(C)(C)CC2CCC(O)C12 (stereo not drawn) do in these assays?
TWEAK Fn14 block: -17.6; Peg3 prom inh: -18.0; CF NFkB inh: -15.3; HIF-2a inh: 2.3; TROY NFkB inh: 1.8; KKLEB cytotox: -11.3

How did CCOC(=O)C1CCN(C(=O)COc2cc(C)c(Br)cc2C)CC1 do in these assays?
TWEAK Fn14 block: 91.2*; Peg3 prom inh: 0.8; CF NFkB inh: 7.5; HIF-2a inh: 5.9; KKLEB cytotox: 1.9

What do the screens show for `C/C=C/c1cccc(-c2nc(C(=O)N3CCOCC3)cc3c2[C@H](CCO)N(C(=O)NC(C)C)C3)c1`?
TWEAK Fn14 block: -13.5; HIF-2a inh: 7.3; TROY NFkB inh: -1.8

How did Cc1cc(C(=O)Nc2ccc(Cl)cc2)c(C)n1-c1ccccc1 do in these assays?
TWEAK Fn14 block: 102.7*; Peg3 prom inh: 86.9*; CF NFkB inh: -14.9; HIF-2a inh: 72.8*; TROY NFkB inh: 89.2*; KKLEB cytotox: -68.0*

What do the screens show for `Cc1ccc(-c2csc(NC(=O)C3=NN(C4CCS(=O)(=O)C4)C(=O)CC3)n2)cc1` (stereo not drawn)?
TWEAK Fn14 block: 2.2; Peg3 prom inh: 4.2; CF NFkB inh: -23.3; HIF-2a inh: 13.9; TROY NFkB inh: 9.2; KKLEB cytotox: 9.6

Results for CC(CCc1ccccc1)NC(=O)CNC(=O)c1cccs1 (stereo not drawn) ?
TWEAK Fn14 block: 60.9*; Peg3 prom inh: -8.3; CF NFkB inh: -16.3; HIF-2a inh: 6.1; TROY NFkB inh: 4.9; KKLEB cytotox: 2.9

How did COc1ccc(CC(N)c2csc(NC(=O)Nc3ccc(OC)cc3)n2)cc1 (stereo not drawn) do in these assays?
TWEAK Fn14 block: 8.0; Peg3 prom inh: 14.8; CF NFkB inh: -19.1; HIF-2a inh: -4.8; TROY NFkB inh: 14.3; KKLEB cytotox: -6.5

What do the screens show for `CC(=O)c1ccc(NC(=O)c2onc(C)c2Cl)cc1`?
TWEAK Fn14 block: 2.1; Peg3 prom inh: -234.8; CF NFkB inh: -5.3; HIF-2a inh: -131.0; TROY NFkB inh: -29.9; KKLEB cytotox: 6.8

How did CCN(CC)c1ccc(/C=C2/C(=O)ON=C2C)cc1 do in these assays?
TWEAK Fn14 block: -5.9; Peg3 prom inh: 10.2; CF NFkB inh: -10.1; HIF-2a inh: 7.1; TROY NFkB inh: -71.1; KKLEB cytotox: -9.5

Results for CCOC(=O)c1c(N2C(=O)Nc3cc(Cl)c(Cl)cc3N2O)sc2c1CCCCC2 ?
TWEAK Fn14 block: 7.6; Peg3 prom inh: 30.0; CF NFkB inh: 1.8; HIF-2a inh: 1.2; TROY NFkB inh: 52.7*; KKLEB cytotox: -1.1

Results for Cc1coc(NC(=O)CSc2nc(-c3ccc(Cl)cc3)cc(C(F)(F)F)c2C#N)n1 ?
TWEAK Fn14 block: -42.1; Peg3 prom inh: 59.5*; CF NFkB inh: -7.7; HIF-2a inh: 18.8; TROY NFkB inh: 6.7; KKLEB cytotox: -12.6

How did CC(C)(C)NC(=O)CN(C(=O)C1CSC(=O)C1)c1ccc2c(c1)OCCO2 (stereo not drawn) do in these assays?
TWEAK Fn14 block: 60.7*; Peg3 prom inh: 3.2; CF NFkB inh: 10.0; HIF-2a inh: -27.0; TROY NFkB inh: 53.6*; KKLEB cytotox: 2.9

What do the screens show for `COCc1cc([C@@H]2C[C@H]3CN(c4ccccc4)C(=O)[C@]34CCCN24)ccc1OC`?
TWEAK Fn14 block: -18.3; Peg3 prom inh: 53.8*; CF NFkB inh: 6.2; HIF-2a inh: 7.1; TROY NFkB inh: 3.3; KKLEB cytotox: 0.1

Results for Nc1ccc2nc(-c3ccccc3)sc2c1 ?
TWEAK Fn14 block: 90.5*; Peg3 prom inh: -7.2; CF NFkB inh: -38.5; HIF-2a inh: -4.9; TROY NFkB inh: 21.8; KKLEB cytotox: -31.0

Results for CC(=O)c1ccc(NC(=S)NC(C)c2ccc(Cl)cc2Cl)cc1 (stereo not drawn) ?
TWEAK Fn14 block: 10.9; Peg3 prom inh: 29.6; CF NFkB inh: 28.1; HIF-2a inh: -11.3; TROY NFkB inh: 56.0*; KKLEB cytotox: -13.1

Results for CC(C)c1ccc(/C=N/NC(=O)c2ccccn2)cc1 ?
TWEAK Fn14 block: 77.4*; Peg3 prom inh: -39.2; CF NFkB inh: -7.3; HIF-2a inh: -71.3; TROY NFkB inh: 46.4; KKLEB cytotox: -41.2

Results for CC(C)N(C(=O)[C@H]1C[C@H](CC(=O)NCCCN(C)C)C(=O)N2CCc3c([nH]c4ccc(Cl)cc34)[C@]12C)C(C)C ?
TWEAK Fn14 block: 2.6; Peg3 prom inh: 40.2; CF NFkB inh: 28.4; HIF-2a inh: -25.2; TROY NFkB inh: -0.9; KKLEB cytotox: -1.4

Screening results deposited in PubChem BioAssay by Sanford-Burnham Center for Chemical Genomics.
